The supplement of paper PMC11732987, “Enantioselective OTUD7B fragment discovery through chemoproteomics screening and high-throughput optimisation” (Communications Chemistry, 2025)

Tests used:
Experiment in all cases: log2 ratio of Biotin-Ahx-Ub-VS probe labelling (fragment/DMSO); higher = less target engagement (more negative = stronger competition), active = hit call of the paper (q ≤ 0.05, log2 ratio ≤ -1)
Settings in all cases: compound concentration: 200 uM; treatment time: 3 h
USP34 = USP34 (UniProt Q70CQ2)
How it was run: (§1)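 Triplicate samples of HEK293T lysate, 495 µg each, received fragment at 200 µM or vehicle for 3 h, followed by Biotin-Ahx-Ub-VS (0.5 µM final) for 1 h. After NeutrAvidin enrichment of labelled DUBs and LysC/trypsin digestion, peptides were run by diaPASEF LC-MS/MS. The values are average log2 fragment/vehicle ratios from global-median-normalised Spectronaut label-free quantities, tested by unpaired t-test on proteins having ≥2 unique peptides.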

USP36 = molecular target: T1, USP36 (UniProt Q9P275)
T1 sequence (whole entry): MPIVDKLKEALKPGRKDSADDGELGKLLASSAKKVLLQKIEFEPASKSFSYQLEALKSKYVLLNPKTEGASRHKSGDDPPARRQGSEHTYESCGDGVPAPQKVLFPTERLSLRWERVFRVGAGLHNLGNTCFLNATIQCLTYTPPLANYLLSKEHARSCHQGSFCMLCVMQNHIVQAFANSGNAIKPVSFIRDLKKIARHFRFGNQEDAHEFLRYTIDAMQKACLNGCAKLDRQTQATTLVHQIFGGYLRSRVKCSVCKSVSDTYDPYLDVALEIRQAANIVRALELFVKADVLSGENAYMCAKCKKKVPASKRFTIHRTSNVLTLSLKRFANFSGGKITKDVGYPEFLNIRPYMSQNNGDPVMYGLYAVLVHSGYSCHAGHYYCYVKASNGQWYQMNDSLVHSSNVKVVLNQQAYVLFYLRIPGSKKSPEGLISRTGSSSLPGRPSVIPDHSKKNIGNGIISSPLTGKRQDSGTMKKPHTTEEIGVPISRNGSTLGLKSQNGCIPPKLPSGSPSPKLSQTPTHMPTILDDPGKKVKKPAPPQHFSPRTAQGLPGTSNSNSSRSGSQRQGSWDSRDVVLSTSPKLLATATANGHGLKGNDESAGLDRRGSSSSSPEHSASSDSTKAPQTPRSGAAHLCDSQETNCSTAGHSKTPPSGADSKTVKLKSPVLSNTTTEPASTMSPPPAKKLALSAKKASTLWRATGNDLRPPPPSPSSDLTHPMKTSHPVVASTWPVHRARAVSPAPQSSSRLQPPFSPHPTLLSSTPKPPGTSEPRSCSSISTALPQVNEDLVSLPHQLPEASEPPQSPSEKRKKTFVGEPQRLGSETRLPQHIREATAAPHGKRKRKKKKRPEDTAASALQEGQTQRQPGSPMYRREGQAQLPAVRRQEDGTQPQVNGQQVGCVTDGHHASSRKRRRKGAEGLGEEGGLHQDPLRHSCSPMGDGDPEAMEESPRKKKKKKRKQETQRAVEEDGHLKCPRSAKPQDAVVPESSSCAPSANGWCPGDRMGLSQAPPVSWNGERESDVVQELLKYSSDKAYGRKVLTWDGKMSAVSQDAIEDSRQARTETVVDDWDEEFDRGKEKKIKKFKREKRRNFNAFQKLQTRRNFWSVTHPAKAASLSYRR
How it was run: as §1

USP38 = molecular target: T2, USP38 (UniProt Q8NB14)
T2 sequence (whole entry): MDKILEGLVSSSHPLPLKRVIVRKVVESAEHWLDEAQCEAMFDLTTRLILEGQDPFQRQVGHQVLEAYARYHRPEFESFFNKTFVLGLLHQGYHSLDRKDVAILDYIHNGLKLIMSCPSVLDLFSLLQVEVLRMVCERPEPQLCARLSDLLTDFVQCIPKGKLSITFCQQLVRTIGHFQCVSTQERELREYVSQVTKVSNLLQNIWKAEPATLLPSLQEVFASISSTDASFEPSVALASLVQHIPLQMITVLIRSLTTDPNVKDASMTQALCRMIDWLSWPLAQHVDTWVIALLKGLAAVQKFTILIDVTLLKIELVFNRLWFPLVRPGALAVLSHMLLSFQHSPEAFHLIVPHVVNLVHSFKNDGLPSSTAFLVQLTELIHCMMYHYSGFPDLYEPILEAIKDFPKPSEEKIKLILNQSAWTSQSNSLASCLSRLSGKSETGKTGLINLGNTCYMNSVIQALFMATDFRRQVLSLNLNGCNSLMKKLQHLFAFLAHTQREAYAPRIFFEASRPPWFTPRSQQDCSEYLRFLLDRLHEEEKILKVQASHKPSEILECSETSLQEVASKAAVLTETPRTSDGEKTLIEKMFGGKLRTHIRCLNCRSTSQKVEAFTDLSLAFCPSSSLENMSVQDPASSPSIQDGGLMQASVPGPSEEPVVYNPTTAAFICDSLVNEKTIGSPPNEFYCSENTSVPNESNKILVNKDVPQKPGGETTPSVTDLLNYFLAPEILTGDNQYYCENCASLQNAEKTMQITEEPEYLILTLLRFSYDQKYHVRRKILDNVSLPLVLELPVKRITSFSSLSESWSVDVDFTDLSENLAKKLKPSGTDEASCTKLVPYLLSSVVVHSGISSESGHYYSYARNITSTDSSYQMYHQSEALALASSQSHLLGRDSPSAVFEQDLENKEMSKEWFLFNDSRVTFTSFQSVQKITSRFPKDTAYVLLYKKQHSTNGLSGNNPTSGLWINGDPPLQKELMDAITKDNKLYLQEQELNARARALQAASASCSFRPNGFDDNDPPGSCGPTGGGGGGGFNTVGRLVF
How it was run: as §1

USP39 = molecular target: T3, USP39 (UniProt Q53GS9)
T3 sequence (whole entry): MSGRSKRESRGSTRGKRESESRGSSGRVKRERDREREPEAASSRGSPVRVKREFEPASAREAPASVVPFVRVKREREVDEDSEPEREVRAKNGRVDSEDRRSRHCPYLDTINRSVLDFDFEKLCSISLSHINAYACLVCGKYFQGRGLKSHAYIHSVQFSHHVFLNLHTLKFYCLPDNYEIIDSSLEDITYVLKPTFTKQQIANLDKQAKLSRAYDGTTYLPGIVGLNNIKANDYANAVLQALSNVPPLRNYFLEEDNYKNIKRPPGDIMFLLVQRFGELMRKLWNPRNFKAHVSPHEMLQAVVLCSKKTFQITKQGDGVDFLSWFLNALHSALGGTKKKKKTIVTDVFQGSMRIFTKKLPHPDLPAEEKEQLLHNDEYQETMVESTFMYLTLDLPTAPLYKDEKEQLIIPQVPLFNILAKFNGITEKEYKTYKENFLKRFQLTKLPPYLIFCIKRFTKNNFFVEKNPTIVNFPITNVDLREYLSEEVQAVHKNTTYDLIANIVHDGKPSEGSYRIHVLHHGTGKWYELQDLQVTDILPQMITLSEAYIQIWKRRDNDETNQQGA
How it was run: as §1

USP4 = molecular target: T4, USP4 (UniProt Q13107)
T4 sequence (whole entry): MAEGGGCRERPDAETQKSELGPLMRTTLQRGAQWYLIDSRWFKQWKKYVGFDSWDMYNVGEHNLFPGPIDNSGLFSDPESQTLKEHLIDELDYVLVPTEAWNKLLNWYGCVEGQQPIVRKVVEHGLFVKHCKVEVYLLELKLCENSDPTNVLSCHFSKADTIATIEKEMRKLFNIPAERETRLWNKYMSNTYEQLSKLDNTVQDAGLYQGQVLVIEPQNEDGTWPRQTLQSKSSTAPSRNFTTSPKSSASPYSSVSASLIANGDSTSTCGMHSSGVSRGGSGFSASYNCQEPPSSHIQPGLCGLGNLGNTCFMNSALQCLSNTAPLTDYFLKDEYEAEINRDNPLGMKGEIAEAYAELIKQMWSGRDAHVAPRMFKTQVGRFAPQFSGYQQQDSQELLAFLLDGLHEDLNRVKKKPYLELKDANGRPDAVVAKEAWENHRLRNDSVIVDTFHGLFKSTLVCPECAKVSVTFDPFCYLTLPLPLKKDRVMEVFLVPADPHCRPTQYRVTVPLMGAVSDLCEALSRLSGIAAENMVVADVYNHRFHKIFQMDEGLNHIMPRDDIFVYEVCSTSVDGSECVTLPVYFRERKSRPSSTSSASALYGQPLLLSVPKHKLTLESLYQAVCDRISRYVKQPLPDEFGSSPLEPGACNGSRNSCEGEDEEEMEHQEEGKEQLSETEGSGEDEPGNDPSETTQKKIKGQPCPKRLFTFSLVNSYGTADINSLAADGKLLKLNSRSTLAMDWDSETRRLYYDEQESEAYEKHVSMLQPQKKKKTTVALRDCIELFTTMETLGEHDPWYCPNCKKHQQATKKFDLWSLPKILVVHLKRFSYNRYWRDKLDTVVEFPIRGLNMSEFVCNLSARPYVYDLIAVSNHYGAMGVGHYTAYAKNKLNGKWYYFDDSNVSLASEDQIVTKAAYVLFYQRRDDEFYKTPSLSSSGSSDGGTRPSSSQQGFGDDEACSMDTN
How it was run: as §1

Measured: log2 ratio of Biotin-Ahx-Ub-VS probe labelling

Sequence of USP34 (Q70CQ2 whole entry, the tested form may be a part): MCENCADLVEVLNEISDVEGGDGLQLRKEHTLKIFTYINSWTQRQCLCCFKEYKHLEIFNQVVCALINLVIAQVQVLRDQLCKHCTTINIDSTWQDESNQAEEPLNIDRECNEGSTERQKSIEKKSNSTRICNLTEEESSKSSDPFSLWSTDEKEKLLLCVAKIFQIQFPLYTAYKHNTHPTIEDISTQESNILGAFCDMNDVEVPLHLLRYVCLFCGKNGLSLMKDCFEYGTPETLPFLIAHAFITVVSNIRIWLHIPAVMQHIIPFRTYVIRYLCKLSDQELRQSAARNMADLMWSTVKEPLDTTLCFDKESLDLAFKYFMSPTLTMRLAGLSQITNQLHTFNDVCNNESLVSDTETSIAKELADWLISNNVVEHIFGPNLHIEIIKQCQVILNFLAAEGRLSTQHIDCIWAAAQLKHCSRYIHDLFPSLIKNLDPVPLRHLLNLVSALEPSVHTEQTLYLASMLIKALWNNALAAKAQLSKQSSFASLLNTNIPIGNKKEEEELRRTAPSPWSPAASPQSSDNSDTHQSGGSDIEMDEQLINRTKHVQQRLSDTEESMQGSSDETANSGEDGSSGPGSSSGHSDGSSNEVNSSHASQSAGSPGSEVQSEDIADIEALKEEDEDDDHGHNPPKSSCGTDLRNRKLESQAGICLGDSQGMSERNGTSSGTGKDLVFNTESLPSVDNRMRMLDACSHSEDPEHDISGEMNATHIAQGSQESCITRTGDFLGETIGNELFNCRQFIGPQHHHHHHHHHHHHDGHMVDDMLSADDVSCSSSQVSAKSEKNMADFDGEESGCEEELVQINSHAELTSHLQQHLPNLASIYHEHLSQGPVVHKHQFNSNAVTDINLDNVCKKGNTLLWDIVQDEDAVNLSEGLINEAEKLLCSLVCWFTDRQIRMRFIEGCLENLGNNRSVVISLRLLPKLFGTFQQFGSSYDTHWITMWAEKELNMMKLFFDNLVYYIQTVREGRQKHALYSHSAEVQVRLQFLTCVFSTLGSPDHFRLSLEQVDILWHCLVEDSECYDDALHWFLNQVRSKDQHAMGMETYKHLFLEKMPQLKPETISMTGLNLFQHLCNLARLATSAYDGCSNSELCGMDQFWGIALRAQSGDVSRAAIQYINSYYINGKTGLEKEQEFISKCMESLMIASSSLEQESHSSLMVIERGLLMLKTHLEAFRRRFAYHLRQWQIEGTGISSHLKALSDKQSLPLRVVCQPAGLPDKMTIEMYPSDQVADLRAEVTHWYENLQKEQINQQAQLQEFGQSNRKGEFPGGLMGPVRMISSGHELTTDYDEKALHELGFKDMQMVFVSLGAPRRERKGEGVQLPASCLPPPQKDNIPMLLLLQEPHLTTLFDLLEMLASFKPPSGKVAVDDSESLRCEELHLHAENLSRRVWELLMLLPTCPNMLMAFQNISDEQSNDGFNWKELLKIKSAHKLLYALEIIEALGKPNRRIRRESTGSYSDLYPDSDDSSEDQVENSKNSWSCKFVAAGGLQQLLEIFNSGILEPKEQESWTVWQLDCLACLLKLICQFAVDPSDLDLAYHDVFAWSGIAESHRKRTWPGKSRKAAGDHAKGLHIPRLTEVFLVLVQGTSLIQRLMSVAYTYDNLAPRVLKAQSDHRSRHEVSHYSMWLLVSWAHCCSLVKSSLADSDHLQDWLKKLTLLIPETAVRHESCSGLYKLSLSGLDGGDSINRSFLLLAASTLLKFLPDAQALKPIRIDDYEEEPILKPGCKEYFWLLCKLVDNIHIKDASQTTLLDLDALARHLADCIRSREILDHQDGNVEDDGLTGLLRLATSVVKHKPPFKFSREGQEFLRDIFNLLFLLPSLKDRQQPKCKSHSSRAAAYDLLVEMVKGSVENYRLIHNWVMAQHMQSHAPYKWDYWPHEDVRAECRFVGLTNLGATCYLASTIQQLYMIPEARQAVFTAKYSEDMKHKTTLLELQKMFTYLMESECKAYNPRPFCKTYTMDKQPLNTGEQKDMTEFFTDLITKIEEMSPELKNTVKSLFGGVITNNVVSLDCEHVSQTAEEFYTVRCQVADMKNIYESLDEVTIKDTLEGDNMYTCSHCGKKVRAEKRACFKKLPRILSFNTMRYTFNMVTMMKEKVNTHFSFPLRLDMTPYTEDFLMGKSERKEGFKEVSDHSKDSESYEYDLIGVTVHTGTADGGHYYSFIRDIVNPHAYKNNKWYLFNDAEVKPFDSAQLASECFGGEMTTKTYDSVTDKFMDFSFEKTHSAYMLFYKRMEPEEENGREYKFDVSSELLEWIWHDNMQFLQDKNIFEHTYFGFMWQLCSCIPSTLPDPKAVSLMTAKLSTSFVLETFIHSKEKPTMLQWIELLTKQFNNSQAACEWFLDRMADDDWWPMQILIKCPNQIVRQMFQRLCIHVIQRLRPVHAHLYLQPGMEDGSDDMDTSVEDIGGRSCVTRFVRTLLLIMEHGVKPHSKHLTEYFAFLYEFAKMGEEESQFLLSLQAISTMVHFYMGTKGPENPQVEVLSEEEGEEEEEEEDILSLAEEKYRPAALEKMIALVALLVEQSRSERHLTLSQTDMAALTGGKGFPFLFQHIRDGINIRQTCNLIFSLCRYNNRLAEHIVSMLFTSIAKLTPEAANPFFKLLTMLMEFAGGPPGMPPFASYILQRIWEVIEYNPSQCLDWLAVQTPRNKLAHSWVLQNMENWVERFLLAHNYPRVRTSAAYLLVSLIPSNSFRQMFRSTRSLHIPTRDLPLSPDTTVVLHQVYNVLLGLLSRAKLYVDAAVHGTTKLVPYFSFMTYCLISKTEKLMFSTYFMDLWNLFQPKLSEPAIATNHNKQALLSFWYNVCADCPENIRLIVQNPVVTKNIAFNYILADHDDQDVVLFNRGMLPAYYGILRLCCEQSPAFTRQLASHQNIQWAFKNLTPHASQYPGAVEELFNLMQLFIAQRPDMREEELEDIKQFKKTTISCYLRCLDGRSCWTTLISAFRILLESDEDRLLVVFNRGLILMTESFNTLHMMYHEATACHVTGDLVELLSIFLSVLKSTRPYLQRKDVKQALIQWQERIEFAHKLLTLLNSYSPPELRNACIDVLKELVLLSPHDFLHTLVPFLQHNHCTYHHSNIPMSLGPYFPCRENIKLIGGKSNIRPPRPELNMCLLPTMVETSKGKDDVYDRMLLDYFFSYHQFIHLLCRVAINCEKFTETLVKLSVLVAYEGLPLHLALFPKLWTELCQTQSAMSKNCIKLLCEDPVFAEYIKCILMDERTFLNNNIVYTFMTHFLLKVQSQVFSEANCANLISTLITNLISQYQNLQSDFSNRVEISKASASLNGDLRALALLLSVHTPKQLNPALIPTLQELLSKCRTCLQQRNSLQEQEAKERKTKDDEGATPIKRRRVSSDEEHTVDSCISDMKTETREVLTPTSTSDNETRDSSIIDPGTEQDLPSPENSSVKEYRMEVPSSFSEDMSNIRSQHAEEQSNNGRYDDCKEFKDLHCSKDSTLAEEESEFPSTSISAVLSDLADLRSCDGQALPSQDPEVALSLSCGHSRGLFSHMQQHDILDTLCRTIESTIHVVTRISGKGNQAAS

Cl.Cn1c(CNC(=O)CCl)nc2cccnc21
inactive: USP34 -0.174 | USP36 -0.125 | USP38 0.0315 | USP39 0.234 | USP4 -0.102
